# Measured values reported in PubChem BioAssay.
# Calls of active or inactive are those of the source. Unless noted, no rule for the calls is given here.
# Experiments:
# [1] = anti-His antibody binders, primary screen, artefact control for SMM control protein annotation, biochemical, small-molecule microarray, 635 nm fluorescence (AID 1128); conditions: anti-His Alexa647 antibody binding, higher = more signal;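 also: score merges feature fluorescence with signal-to-noise for each printed compound spot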
# [2] = tested on: Human papillomavirus type 1a E7 protein (residues 1-88); assay: HPV1a E7 small-molecule binders, primary screen, biochemical, small-molecule microarray, residues 1-88, 635 nm (AID 1129); conditions: small-molecule microarray binding, fluorescence 635 nm; higher = more signal
# [3] = biological target: Focal adhesion kinase 1 (Homo sapiens) (UniProt Q05397); assay: small-molecule microarray binders of FAK, primary screen, biochemical, 635/667 nm fluorescence, BSA, DTT (AID 1130); conditions: PTK2 binding, 635 nm fluorescence, higher = more signal;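 also: composite of spot emission at 667 nm and signal to noise over triplicate slides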
# [4] = tested on: Fibrinogen (Alexa647-labelled); assay: fibrinogen binders on compound microarrays, profiling panel, artefact control for SMM control-protein annotation, biochemical, small-molecule microarray, 635/667 nm fluorescence (AID 1131); conditions: fibrinogen-A647 binding fluorescence, higher = more signal;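 also: z-score merges 667 nm fluorescence with per-spot signal-to-noise over triplicate slides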
# [5] = biological target: Follistatin (Homo sapiens) (UniProt P19883); assay: follistatin binders on small-molecule microarrays, primary screen, biochemical, small-molecule microarray, 635/667 nm fluorescence (AID 1132); conditions: FST binding, 635 nm fluorescence, higher = more signal
# [6] = biological target: Fibroblast growth factor 2 (Homo sapiens) (UniProt P09038); assay: FGF2 binders on small-molecule microarrays, primary screen, biochemical, small-molecule microarray, 635/667 nm fluorescence (AID 1133); conditions: small-molecule microarray binding, FGF2, fluorescence 635/667; higher = more signal
# [7] = mitochondrial membrane potential change in A549 cells, profiling panel, cell-based, JC-1 fluorescence, basal, 24 h, 100 nL (AID 1138); conditions: higher = more signal;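 also: A549 lung adenocarcinoma cells under basal conditions with no added stimulus; test concentration not given here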
# [8] = tested on: Lefty1; assay: Lefty1 binders on small-molecule microarrays, primary screen, biochemical, small-molecule microarray, 635/667 nm fluorescence (AID 1139); conditions: small-molecule microarray binding, fluorescence 635/667; higher = more signal
# [9] = tested on: wheat germ agglutinin (Triticum aestivum), Alexa647-labelled; assay: wheat germ agglutinin binders on compound microarrays, profiling panel, artefact control for SMM control-protein annotation, biochemical, small-molecule microarray, 635/667 nm fluorescence (AID 1140); conditions: WGA-A647 binding, 635 nm fluorescence, higher = more signal;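 also: score merges 667 nm feature emission with signal to noise over triplicate slides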
# [10] = biological target: Luciferin 4-monooxygenase (Photinus pyralis) (UniProt P08659); assay: firefly luciferase enzyme inhibitors, primary screen, biochemical, luminescence, purified enzyme, 2006 set (AID 1141); conditions: SteadyGlo luminescence, 30 min, higher = more signal, called active from +8 up or from −8 down;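 also: cell-free assay with purified firefly luciferase at 100 ng per well in PBS; test concentration not given here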
# [11] = tested on: Wnt5a (protein binding on small-molecule microarray); assay: Wnt5a binders on small-molecule microarray, primary screen, biophysical, 635/667 nm fluorescence (AID 1142); conditions: 635 nm fluorescence, higher = more signal;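 also: fluorescence read at 667 nm with signal to noise per printed feature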
# [12] = cell viability in Huh7 cells, primary screen, cytotoxicity control for HCV replication inhibitor project, CellTiter-Glo luminescence, basal, 48 h (AID 1143); conditions: Huh7 HCV replicon, higher = more signal, called active from +8 up or from −8 down;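 also: Huh7 hepatoma cells carrying a hepatitis C replication reporter with no stimulus; test concentration not given here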
# [13] = P. aeruginosa biofilm formation inhibitors, primary screen, PAO1 strain, BacTiter-Glo luminescence, LB-PBS (AID 1144); conditions: 12 h, higher = more signal
# [14] = CREB reporter modulators without forskolin, primary screen, cell-based, PC12, CRE-LacZ reporter, unstimulated (AID 1145); conditions: no forskolin, luminescence, 4.5 h, higher = more signal, called active from +8 up or from −8 down
# [15] = CREB reporter modulators under forskolin, primary screen, cell-based, PC12, CRE-LacZ reporter, forskolin-stimulated (AID 1146); conditions: luminescence, 4.5 h, higher = more signal, called active from +8 up or from −8 down;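 also: PC12 cells with 6xCRE LacZ reporter stimulated by forskolin 10 µM; beta-galactosidase reporter signal reflecting CREB driven transcription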
# [16] = biological target: Streptavidin (Streptomyces avidinii) (UniProt P22629); assay: streptavidin binders on small-molecule microarray, primary screen, artefact control for SMM compound annotation, biophysical, 635/667 nm fluorescence (AID 1147); conditions: streptavidin binding, higher = more signal;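 also: signal reflects streptavidin binding to arrayed compounds as a control protein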
# [17] = small-molecule binders of probe aInhba, primary screen, biochemical, small-molecule microarray, 635/667 nm fluorescence (AID 1148); conditions: higher = more signal;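 also: score merges 667nm spot fluorescence with signal-to-noise for antibody binding to printed compounds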
# [18] = biological target: Torsin-1A (Homo sapiens) (UniProt O14656); assay: torsin A binders from cell lysate, primary screen, small-molecule microarray, wild-type, 635/667 nm (AID 1149); conditions: COS7 hTOR1A-WT lysate, 635 nm fluorescence, higher = more signal
# [19] = biological target: Torsin-1A (Homo sapiens) (UniProt O14656); assay: small-molecule binders of mutant TOR1A in lysate, primary screen, cell lysate, small-molecule microarray, COS7 lysate, 635/667 nm fluorescence (AID 1150); conditions: COS7 hTOR1A mutant lysate, 635 nm fluorescence, higher = more signal;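 also: score pools 667 nm emission and signal to noise measuring lysate protein binding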
# [20] = tested on: Sonic hedgehog protein (Shh); assay: small-molecule binders of Shh protein, primary screen, biochemical, small-molecule microarray, 635/667 nm fluorescence (AID 1151); conditions: small-molecule microarray binding, 635 nm fluorescence; higher = more signal;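 also: Shh protein binding to compounds spotted on small-molecule microarray slides; score combines spot fluorescence intensity with signal-to-noise across triplicate slides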
# Chain of Luciferin 4-monooxygenase (Photinus pyralis) (P08659 whole entry, looked up): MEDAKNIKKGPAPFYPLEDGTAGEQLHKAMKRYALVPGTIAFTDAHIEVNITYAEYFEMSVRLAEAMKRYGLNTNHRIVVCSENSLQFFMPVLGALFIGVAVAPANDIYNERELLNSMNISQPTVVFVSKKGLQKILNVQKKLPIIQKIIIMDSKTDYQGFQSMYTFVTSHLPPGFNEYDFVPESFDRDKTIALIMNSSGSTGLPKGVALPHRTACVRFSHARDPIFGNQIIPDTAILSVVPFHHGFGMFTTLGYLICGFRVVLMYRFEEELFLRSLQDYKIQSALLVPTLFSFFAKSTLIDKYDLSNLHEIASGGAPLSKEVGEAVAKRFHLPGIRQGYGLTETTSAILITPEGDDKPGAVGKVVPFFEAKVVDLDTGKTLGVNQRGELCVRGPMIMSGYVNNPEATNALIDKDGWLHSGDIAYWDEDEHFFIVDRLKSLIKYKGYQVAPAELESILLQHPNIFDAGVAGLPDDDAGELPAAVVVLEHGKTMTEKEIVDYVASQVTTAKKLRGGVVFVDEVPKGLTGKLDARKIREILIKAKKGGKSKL
# Chain of Focal adhesion kinase 1 (Homo sapiens) (Q05397 whole entry, looked up): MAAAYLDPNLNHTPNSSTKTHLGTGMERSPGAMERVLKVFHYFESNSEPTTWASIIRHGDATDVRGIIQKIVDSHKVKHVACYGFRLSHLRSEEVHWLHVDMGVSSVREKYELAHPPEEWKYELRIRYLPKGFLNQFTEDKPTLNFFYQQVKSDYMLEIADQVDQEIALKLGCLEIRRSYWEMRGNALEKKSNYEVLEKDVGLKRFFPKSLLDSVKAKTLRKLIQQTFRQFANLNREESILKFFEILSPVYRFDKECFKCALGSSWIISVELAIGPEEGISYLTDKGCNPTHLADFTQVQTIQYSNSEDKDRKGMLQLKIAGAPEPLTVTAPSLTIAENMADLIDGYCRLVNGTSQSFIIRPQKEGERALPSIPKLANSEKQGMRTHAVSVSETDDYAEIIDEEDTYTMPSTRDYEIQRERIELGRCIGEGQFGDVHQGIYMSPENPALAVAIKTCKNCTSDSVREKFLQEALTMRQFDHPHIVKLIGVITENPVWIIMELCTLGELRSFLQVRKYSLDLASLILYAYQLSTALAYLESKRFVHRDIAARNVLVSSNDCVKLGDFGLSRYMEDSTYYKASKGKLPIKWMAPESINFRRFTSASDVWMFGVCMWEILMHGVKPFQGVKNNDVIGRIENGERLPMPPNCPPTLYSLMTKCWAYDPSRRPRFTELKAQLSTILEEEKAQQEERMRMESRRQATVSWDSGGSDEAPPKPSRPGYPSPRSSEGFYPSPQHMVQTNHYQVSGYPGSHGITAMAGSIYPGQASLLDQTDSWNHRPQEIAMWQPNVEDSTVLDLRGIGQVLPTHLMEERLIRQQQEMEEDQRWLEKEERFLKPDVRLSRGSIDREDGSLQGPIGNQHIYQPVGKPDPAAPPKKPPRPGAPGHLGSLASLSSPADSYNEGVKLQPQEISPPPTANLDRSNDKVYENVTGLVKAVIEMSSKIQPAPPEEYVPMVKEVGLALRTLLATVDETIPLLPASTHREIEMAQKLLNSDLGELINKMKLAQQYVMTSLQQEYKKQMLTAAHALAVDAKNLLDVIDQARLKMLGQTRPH
# Chain of Follistatin (Homo sapiens) (P19883 whole entry, looked up): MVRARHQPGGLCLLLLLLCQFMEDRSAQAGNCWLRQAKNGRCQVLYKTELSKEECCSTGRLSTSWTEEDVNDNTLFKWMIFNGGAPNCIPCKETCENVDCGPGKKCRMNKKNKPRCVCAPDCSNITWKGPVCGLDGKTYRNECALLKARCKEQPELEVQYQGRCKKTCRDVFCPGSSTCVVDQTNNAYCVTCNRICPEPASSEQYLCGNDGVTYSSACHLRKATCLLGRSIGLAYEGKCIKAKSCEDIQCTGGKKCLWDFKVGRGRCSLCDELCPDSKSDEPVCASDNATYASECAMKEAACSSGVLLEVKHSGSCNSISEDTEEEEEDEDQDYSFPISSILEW
# Chain of Torsin-1A (Homo sapiens) (O14656 whole entry, looked up): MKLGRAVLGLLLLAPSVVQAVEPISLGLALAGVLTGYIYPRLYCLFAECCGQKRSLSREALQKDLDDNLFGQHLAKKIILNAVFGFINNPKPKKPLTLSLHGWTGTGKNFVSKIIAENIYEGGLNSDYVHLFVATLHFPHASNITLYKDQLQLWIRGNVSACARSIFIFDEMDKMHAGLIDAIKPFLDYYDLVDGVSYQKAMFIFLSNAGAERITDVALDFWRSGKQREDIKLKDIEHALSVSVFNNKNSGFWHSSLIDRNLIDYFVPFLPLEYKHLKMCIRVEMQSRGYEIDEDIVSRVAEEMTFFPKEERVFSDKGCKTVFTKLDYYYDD
# Chain of Fibroblast growth factor 2 (Homo sapiens) (P09038 whole entry, looked up): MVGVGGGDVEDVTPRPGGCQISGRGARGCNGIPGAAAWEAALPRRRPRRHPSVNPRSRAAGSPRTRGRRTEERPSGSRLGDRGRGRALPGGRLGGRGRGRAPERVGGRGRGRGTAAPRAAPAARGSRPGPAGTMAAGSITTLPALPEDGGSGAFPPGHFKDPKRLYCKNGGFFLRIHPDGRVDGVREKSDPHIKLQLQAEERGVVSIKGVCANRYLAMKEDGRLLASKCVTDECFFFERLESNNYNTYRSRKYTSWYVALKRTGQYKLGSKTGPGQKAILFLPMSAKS
# Chain of Streptavidin (Streptomyces avidinii) (P22629 whole entry, looked up): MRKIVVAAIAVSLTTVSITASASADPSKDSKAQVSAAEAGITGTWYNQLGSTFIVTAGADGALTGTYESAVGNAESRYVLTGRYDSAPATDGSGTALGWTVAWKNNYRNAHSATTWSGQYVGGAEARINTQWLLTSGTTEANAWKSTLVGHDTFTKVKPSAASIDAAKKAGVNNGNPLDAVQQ
smiles,measurement,setting,value
CC(C)C(CO)N1C(=O)[C@@H]2[C@H]3C(=O)OCC=C[C@H]3OC23C=CCN(c2ccc4ccccc4c2)C(=O)[C@@H]13 (stereo not given in full),composite z-score,[1],-0.151
same,composite z-score,[2],-1.29
same,composite z-score,[3],-0.493
same,composite z-score,[4],-0.581
same,composite z-score,[5],-0.851
same,composite z-score,[6],-1.18
same,z-score,[7],0.742
same,composite z-score,[8],-0.842
same,composite z-score,[9],-0.328
same,z-score,[10],-0.194 (inactive)
same,composite z-score,[11],-0.0522
same,z-score,[12],-0.372 (inactive)
same,z-score,[13],2.05 (inactive)
same,z-score,[14],0.732 (inactive)
same,z-score,[15],0.755 (inactive)
same,composite z-score,[16],-0.818
same,composite z-score,[17],-0.179
same,composite z-score,[18],-0.905
same,composite z-score,[19],-2.07
same,composite z-score,[20],-0.506
C=CC[C@]1(C(=O)O)N=C(c2ccc(OCCCO)cc2)O[C@H]1c1ccccc1CN=[N+]=[N-],composite z-score,[1],0.518
same,composite z-score,[2],-0.583
same,composite z-score,[3],0.174
same,composite z-score,[4],-0.276
same,composite z-score,[5],0.349
same,composite z-score,[6],-0.39
same,z-score,[7],0.00796
same,composite z-score,[8],-0.316
same,composite z-score,[9],0.184
same,z-score,[10],-0.893 (inactive)
same,composite z-score,[11],0.0194
same,z-score,[12],0.101 (inactive)
same,z-score,[13],0.874 (inactive)
same,z-score,[14],0.274 (inactive)
same,z-score,[15],-0.0119 (inactive)
same,composite z-score,[16],-0.0336
same,composite z-score,[17],-0.108
same,composite z-score,[18],0.0499
same,composite z-score,[19],0.416
same,composite z-score,[20],-0.0799
[N-]=[N+]=NCc1ccccc1[C@@H]1OC(c2ccc(OCCCO)cc2)=N[C@]1(Cc1ccccc1)C(=O)O,composite z-score,[1],1.25
same,composite z-score,[2],0.445
same,composite z-score,[3],1.4
same,composite z-score,[4],0.635
same,composite z-score,[5],0.592
same,composite z-score,[6],0.0221
same,z-score,[7],1.36
same,composite z-score,[8],-0.548
same,composite z-score,[9],0.536
same,z-score,[10],-1.44 (inactive)
same,composite z-score,[11],-0.198
same,z-score,[12],-0.354 (inactive)
same,z-score,[13],-0.608 (inactive)
same,z-score,[14],1.19 (inactive)
same,z-score,[15],-0.707 (inactive)
same,composite z-score,[16],0.728
same,composite z-score,[17],-0.016
same,composite z-score,[18],0.497
same,composite z-score,[19],0.786
same,composite z-score,[20],-0.934
CO[C@H]1O[C@H](CO)[C@@H](OC(=O)Nc2ccc3c(c2)OCO3)[C@H](OC(=O)Nc2ccc3c(c2)OCO3)[C@H]1OC(=O)Nc1ccc2c(c1)OCO2,composite z-score,[1],2.47
same,composite z-score,[2],1.22
same,composite z-score,[3],0.0847
same,composite z-score,[4],0.86
same,composite z-score,[5],1.23
same,composite z-score,[6],0.506
same,z-score,[7],-0.641
same,composite z-score,[8],0.683
same,composite z-score,[9],1.02
same,z-score,[10],-5.43 (inactive)
same,composite z-score,[11],0.158
same,z-score,[12],-1.2 (inactive)
same,z-score,[13],-0.416 (inactive)
same,z-score,[14],1.05 (inactive)
same,z-score,[15],-0.808 (inactive)
same,composite z-score,[16],0.697
same,composite z-score,[17],0.297
same,composite z-score,[18],0.713
same,composite z-score,[19],1.74
same,composite z-score,[20],0.942
O=C1C[C@@](C(=O)O)(c2ccc([N+](=O)[O-])cc2)[C@@H](c2ccc(CO)cc2I)N1C1CCCCC1,composite z-score,[1],0.806
same,composite z-score,[2],0.796
same,composite z-score,[3],0.113
same,composite z-score,[4],0.873
same,composite z-score,[5],0.539
same,composite z-score,[6],0.293
same,z-score,[7],-0.706
same,composite z-score,[8],0.471
same,composite z-score,[9],0.832
same,z-score,[10],-0.411 (inactive)
same,composite z-score,[11],0.45
same,z-score,[12],-4.77 (inactive)
same,z-score,[13],-2.27 (inactive)
same,z-score,[14],-0.619 (inactive)
same,z-score,[15],-0.598 (inactive)
same,composite z-score,[16],0.988
same,composite z-score,[17],0.0905
same,composite z-score,[18],-0.757
same,composite z-score,[19],0.206
same,composite z-score,[20],-0.196
